Assay results taken from ChEMBL document CHEMBL3988442, “University of Dundee, Small-Polar-MMV Screening Library” (2021).

The molecules below were run against AMP-activated protein kinase, AMPK (Homo sapiens) (UniProt P54646+O43741+P54619+Q9UGJ0+Q9Y478+Q13131+Q9UGI9) (assay: AMP-dependent Kinase enzyme assay. An in vitro enzyme assay that detects ADP turnover that is directly proportional to AMPK activity. This uses naive AMPK that is activated during the assay with MK-8722). Details: 30 µM.
Type: functional
Parameters: scale not given: direction of the effect not stated beside the values
`CCN1CC(COC(=O)c2cc(C)nn2CC)CC1=O` (stereo unspecified) was tested, and the Percent Effect was 5.06%. `CCCS(=O)(=O)N1CCC(c2ccc(OC)cc2)CC1` showed a Percent Effect of 2.67%. In the case of `NCC(CO)Cc1ccc(C(F)(F)F)cc1` (stereo unspecified), the Percent Effect is reported as -3.66%. `COC(=O)c1ccc(NC(=O)CCc2ccco2)cc1` showed a Percent Effect of 20.9%. Work on `CN(C)S(=O)(=O)N1CCCCCC1c1cc(-c2ccc(F)cc2)no1` (stereo unspecified) yielded a Percent Effect of 18%. `Cc1nn(C)c(C)c1-c1ccc(=O)n(C(C)C(=O)NCc2ccco2)n1` (stereo unspecified) showed a Percent Effect of 17.2%. `CC(Oc1ccc2c(c1)OCO2)C(=O)N1CCC(c2ncc[nH]2)CC1` (stereo unspecified) gave a Percent Effect of 4.41%. With `COc1ccc(-c2cc(C3CCCCCN3S(C)(=O)=O)on2)cc1` (stereo unspecified) the Percent Effect was 7.05%. `C[C@@H]1CN(CC(=O)NCc2ccccn2)C[C@]1(C)O` showed a Percent Effect of 8.43%. Molecule `CC(O)CN1CCN(Cc2coc(-c3ccccc3)n2)CC1` (stereo unspecified) has a Percent Effect of -7.2%. For `CC(C)(C)c1ccc(C(=O)NCCCNC(=O)c2cnccn2)cc1`, the Percent Effect was 8.31%. `CN1CC(C(=O)NCCc2ccc(Br)cc2F)CC1=O` (stereo unspecified) gave a Percent Effect of 7.63%. For `Cc1ccc(C(=O)NC2CCCN(CC(N)=O)C2)c(=O)[nH]1` (stereo unspecified), the Percent Effect was 2.52%. `Cc1nc(N(C)C)cc(C2(C)CCCNC2)n1` (stereo unspecified) was tested, and the Percent Effect was 10.2%. Molecule `Cc1nnc(NC(=O)NCCN(C(=O)OC(C)(C)C)C2CC2)s1` has a Percent Effect of -6.8%. Molecule `CS(=O)(=O)c1ccc(Cl)c(C(=O)NCCC2=CCCCC2)c1` has a Percent Effect of -0.566%. In the case of `CCOCCC(=O)Nc1cccc(Cl)c1C(N)=O`, the Percent Effect is reported as 1.82%. With `CSCCC(=O)N1CCN(CC(O)C(C)(C)C)CC1` (stereo unspecified) the Percent Effect was -4.07%. Molecule `CCCN1CCC(NCc2cccc(CN3CCOC(C)C3)c2)CC1` (stereo unspecified) has a Percent Effect of -4.13%. `O=C(NCCc1ccncc1)c1cccc(S(=O)(=O)NC2CC2)c1` showed a Percent Effect of -4.52%. `Cc1cc(C(=O)NCCN2CCCCC2C)nn1C(C)(C)C` (stereo unspecified) was tested, and the Percent Effect was 1.65%.
